Assay results: ChEMBL document CHEMBL3988442, “University of Dundee, Small-Polar-MMV Screening Library” (2021)
The campaign covered roughly 48,000 compounds. About 13,000 (27%) showed an effect of 50% or more. The list shows a part of the results.

test system: Wolbachia pipientis; assay: Anti-Wolbachia Cell-Based Screen; assay type: functional; design: scale not given: in the data most compounds retested in dose-response had high values; settings: 5 µM

| Compound | Percent Effect [%] |
| --- | --- |
| CC(=O)NCc1ccc(C(=O)N2CCCC2c2cnn(C)c2)o1 (stereo not drawn) | 4.332 |
| COc1cc(N2CCC3(C2)CN(c2cccnc2)C(=O)CN3C)ncn1 (stereo not drawn) | -13.12 |
| CCCN(CCS(C)(=O)=O)C1CCc2ccccc2C1 (stereo not drawn) | 9.171 |
| COCCN(C)CC1CCCN1S(=O)(=O)c1cc(C)oc1C (stereo not drawn) | 0.4223 |
| O=C(CCc1nc(Cl)n[nH]1)N1CCC2(CCCNC2=O)C1 (stereo not drawn) | 7.017 |
| COc1ccc(Cn2c(=O)n(C)c(=O)c3sccc32)cc1 | 5.606 |
| NC(=O)Cn1ccnc1C1CCCN(Cc2ccccc2OC(F)F)C1 (stereo not drawn) | -1.119 |
| Nc1ncncc1-c1noc([C@@H]2CCCN2CCCc2ccccc2)n1 | 5.428 |
| Cc1cc(C(=O)N2CCCC3(CN(C)C(=O)O3)C2)c2ccc(F)cc2n1 (stereo not drawn) | -8.064 |
| Cc1ncc(CNC(=O)N(C)Cc2ccc([S+](C)[O-])cc2)s1 (stereo not drawn) | -5.78 |
| Cn1c(Cn2ccnc2)nnc1C1CCN(C(=O)C2(C)CC2)CC1 | 6.343 |
| Cc1cc(-n2cccn2)ccc1CN1CCOCC(CN(C)C)C1 (stereo not drawn) | -16.76 |
| COC1COC2(CCN(c3ccc(C#N)cc3)CC2)C1.O=C(O)C(F)(F)F (stereo not drawn) | -8.699 |
| CCc1nnc2n1CCN(C(=O)C(C)COCc1ccccc1)C2 (stereo not drawn) | 5.124 |
| CCC1CCCCN1Cc1ncc(C(C)(C)C)o1 (stereo not drawn) | 88.88 |
| CSCCNC(=O)c1ccc(OC2CCN(CC(C)(C)C)CC2)c(Cl)c1 | -14.62 |
| O=C(CSC1CCCC1)N1CCN(c2ccc(-n3cncn3)nn2)CC1 | 20.49 |
| CCC1CCCCN1Cc1nc2c(cnn2C)c(=O)[nH]1 (stereo not drawn) | 107.5 |
| O=C(CN1CCC(C(=O)c2cc(F)ccc2F)CC1)NC1CC1 | -20.5 |
| O=C(Cc1cccc(F)c1)NCCNCc1cccnc1 | 96.05 |
| Cc1cc(CNC2(CO)CCOCC2)ccc1Br | -0.9175 |
| O=C(c1cnc(C2CC2)s1)N1CCCC1Cn1cccn1 (stereo not drawn) | 124.9 |
| CCc1ccccc1C(=O)NS(=O)(=O)CCCC#N | -10.54 |

| Compound | Percent Effect [%] |
| --- | --- |
| Cn1ccnc1CN1C[C@H]2CN(S(C)(=O)=O)CCN2C1=O | -9.259 |
| COCCN1CCCC2(CCN(c3nccc4ccccc34)C2)C1=O (stereo not drawn) | 0.09488 |
| O=C(Cc1ccsc1)NC1CCc2c(ccc(=O)n2CC2CC2)C1 (stereo not drawn) | -22.09 |
| O=C(CCn1ccc2cc(Br)ccc21)/N=c1\[nH]nc(C2CCCO2)s1 (stereo not drawn) | 98.02 |
| COCCN1CCN(CC(=O)N(C)Cc2ccc(F)cc2)CC1C (stereo not drawn) | 0.8723 |
| O=C(O)C(F)(F)F.c1csc(CN2CCc3ncnc(C4CCOC4)c3CC2)c1 (stereo not drawn) | -9.496 |
| Cc1c2c(C(F)F)cc(SCC(=O)O)nc2nn1C | 97.91 |
| Cc1cc(C2CCCN(C(=O)c3ccc(C)[nH]c3=O)C2)n[nH]1 (stereo not drawn) | 8.066 |
| Cc1cc(N2CCC(O)(CN(C)C(=O)CCN)CC2)c2cnccc2n1 | 69.28 |
| COc1ccc2c(c1)nc1n2[C@@H](CNCc2ccccc2)COC1 | -7.543 |
| COc1ccccc1N1CCN(C(=O)CCn2ccc(C)n2)CC1(C)C | -8.619 |
| O=C(CN1C[C@H]2CC[C@@H]1CN(Cc1ccccn1)C2)Nc1ccccc1 | 0.8626 |
| Cc1nc[nH]c1CN1CCOC(CCNC(=O)c2ccsc2)C1 (stereo not drawn) | 3.165 |
| O=C(NCCSc1cnn[nH]1)c1c[nH]nc1C1CCCCC1 | -9.483 |
| CSCCN(C)Cc1ccc(F)cc1C#N | -7.692 |
| O=C(CC1COCCN1C(=O)c1cscn1)c1ccccc1 (stereo not drawn) | 5.406 |
| O=C(C1CCC1)N1CCC(C2CCN(Cc3ccc(Cl)cc3)C2)CC1 (stereo not drawn) | 11.03 |
| CCN(Cc1nccn1C)C(=O)c1ccc(NCc2ccccc2)nc1 | -22.31 |
| COc1cc(CN(C)C(=O)Cc2c(C)nn(C)c2C)ccc1OC(F)F | -29.22 |
| Cc1ccc(CN2CC3(CCN(S(=O)(=O)c4ccccc4)C3)C2)o1 | -20.52 |
| CNc1cc(CNC(=O)c2cccnc2)nc(-c2ccncc2)n1 | 94.55 |
| CSc1[nH]c(=O)c(C(=O)N2CCCC2c2cccs2)cc1C#N (stereo not drawn) | 109.4 |
| O=C(NC1CCc2c(ccc(=O)n2CC2CC2)C1)c1cscn1 (stereo not drawn) | -44.11 |

| Compound | Percent Effect [%] |
| --- | --- |
| Cc1csc([C@@H]2C[C@@H]3CCN(C(=O)c4ccnnc4)C[C@H]3O2)n1 | -12.9 |
| Cc1cnn(CC2CCCN2C(=O)c2ccc(F)cc2Cl)c1 (stereo not drawn) | 118 |
| CCCS(=O)(=O)NC(=O)c1cc(C)n(-c2ccccc2)n1 | 6.254 |
| COc1cccc(OCCc2nc3c(cc2C(N)=O)CCC3)c1 | 92.52 |
| CN(C)Cc1ccnc(C2CN(CCCc3ccccc3)CCO2)n1 (stereo not drawn) | 114 |
| CNc1nc(C)c(C(=O)N2CCCCC2CCc2ccc(O)cc2)s1 (stereo not drawn) | -31.11 |
| O=C(Cn1cnc(NC(=O)c2ccccn2)n1)NCc1ccccc1 | 11.88 |
| COc1nc2c(cc1C(=O)N(C)Cc1[nH]nc3c1CCC3)CCC2 | 7.806 |
| O=C1CN(CCCNC(=O)Nc2cccc(Cl)c2F)CCN1 | 1.597 |
| Cc1ccc(C(=O)NCC(O)c2ccc(Cl)s2)c(=O)[nH]1 (stereo not drawn) | -29.35 |
| O=C(Cc1ccc2c(c1)CCO2)N1CCCC1c1noc(C2CC2)n1 (stereo not drawn) | 96.74 |
| CC(NCc1cccc(NC(=O)C2CCCCC2)c1)c1cnn(C)c1 (stereo not drawn) | 104.4 |
| Cc1cc(CC(C)Nc2nc(C3CCCC3)nc3c2cnn3C)[nH]n1 (stereo not drawn) | 4.574 |
| Oc1ccc(N2CCN(Cc3cc4c(cc3Br)OCCO4)CC2)cc1 | -10.73 |
| CC(=O)c1cc(Br)cc(F)c1OCC(=O)NC1CC1 | 100.7 |
| OC[C@H]1CN(Cc2c(Cl)cccc2Cl)C[C@H]1CN1CCCCC1 | 2.429 |
| Cc1cccc2c1nc1n2[C@@H](CNC(=O)NC(C)C)COC1 | -19.06 |
| COc1ccc(C(C)NS(=O)(=O)c2ccc3c(c2)CCC(=O)N3)cc1F (stereo not drawn) | 13.2 |
| CC(c1nc(C(C)(C)C)no1)N1CCN(C(=O)CN2CCOCC2)CC1 (stereo not drawn) | 87.21 |
| O=C(CCN1CCCCO1)N1CC[C@H](O)[C@@H](O)C1 | -19.59 |
| O=C(Nc1ccccn1)N(CCO)Cc1ccsc1 | -7.906 |
| Cc1ccsc1CNC(=O)NC1CCCc2c1cnn2CCO (stereo not drawn) | 0.2453 |
